From PubChem BioAssay come the findings set out here.

A number with no mark means an inactive call.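 Rule for the calls, unless noted: active = RAM network inhibition above 8.4% in each of two replicates, 3 SD over the compound average; inconclusive = above 8.4% inhibition in only one replicate; inactive = 8.4% inhibition or less in each replicate.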

Usually inhibition stands for the drop in the measured response relative to a control, in per cent.

One test in a line: RAM pathway blockade in budding yeast – dse1pr::URA3 reporter, 5-FOA selection, pilot screen (AID 869;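 active = inhibition over a set limit, the all-compound mean plus 3 SD, in both replicate runs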;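 note: 0% = DMSO wells with no growth and 100% = 10 µM 1-NA-PP1 with full growth; RAM network block rescues cells from 5-FOA so hits raise OD615 growth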). The following applies: S. cerevisiae dse1pr::URA3 5-FOA growth, OD615, 2 d; at 10 µM; active compounds read high; strain carries analog-sensitive mutant Cbk1 kinase.
Consider `COCCCN1C(=O)C(O)=C(C(=O)c2ccc(C)o2)C1c1cccc(Br)c1` (stereo not drawn), for which the inhibition was -0.2%.

With `CCOc1ccc(OCC)c(S(=O)(=O)NCCCN2CCOCC2)c1`, the inhibition is 0.535%.

In the case of `CC1CCc2nn(CC(=O)NCCCN3CCCC3=O)cc2C1` (stereo not drawn), the inhibition is 1.29%.

With `Clc1ccc(Cc2nnc(-c3ccccc3Br)o2)cc1`, the inhibition was -0.5%.

Take `Cc1cc(C)c(C)c(OCC(=O)NCCN(C)C)c1`: the inhibition was 0.79%.

As for `COC(=O)CCS(=O)(=O)c1cc(Cl)ccc1Cl`, the inhibition was -1.08%.

With `Cn1cccc1Cc1nnc(SCC(=O)N2CCCC2)n1CCc1ccccc1`, the inhibition is 0.04%.

As to `CC1NC(=O)NC1CCCCC(=O)O` (stereo not drawn), the inhibition is 3.06%.

For `CCOC(=O)c1cc(-c2ccc(F)cc2)n(CC(=O)Nc2nccs2)c1C`, the inhibition was 1.99%.

As for `Cn1c(SCC(=O)Nc2ccccc2F)nnc1-c1cccnc1`, the inhibition was 1.01%.

Regarding `CCn1cc(C(=O)Nc2ccc3c(c2)OCCO3)c2cc(OC)c(OC)cc2c1=O`, the inhibition was 0.915%.

With `O=C1c2ccccc2C(=O)N1CCCc1nc(-c2ccc(Cl)cc2)no1`, the inhibition is 4.25%.

`CN1C(=O)c2cccc(NC(=O)Cc3ccccc3)c2C1=O`: the inhibition is 0.625%.

As for `CCc1c(C(C)O)oc2ccc3c(C)cc(=O)oc3c12` (stereo not drawn), the inhibition was 1.06%.

As to `O=C(NCCc1ccccc1)c1ccncc1`, the inhibition was 1.67%.

For `Cc1onc(-c2ccccc2Cl)c1C(=O)N(C)C1CCCCC1`, the inhibition was -0.15%.

For `CCN(CC(=O)NCc1ccc(F)cc1)C(=O)C1CCN(C(=O)Nc2ccccc2)CC1`, the inhibition is 1.25%.

`CCCCCn1c(=N)n(CC(O)COc2ccccc2OC)c2ccccc21` (stereo not drawn): the inhibition is -0.235%.

In the case of `N#CC1=C(N)Oc2c(sc3ccccc23)C1c1ccco1` (stereo not drawn), the inhibition was 1.22%.

As to `COc1ccccc1N1CCN(Cc2cc(Br)c(O)c3ncccc23)CC1`, the inhibition is -0.8%.

For `CC(=O)Nc1ccc(S(=O)(=O)N2CCN(c3nc(NC4CCCC4)c4ccccc4n3)CC2)cc1`, the inhibition is 1.15%.

Consider `COc1cc(NC(=O)c2c(-c3ccccc3Cl)noc2C)c2ncccc2c1`, for which the inhibition was 2.6%.

For `O=C(O)CCc1ccc(-c2cccs2)n1NC(=O)c1ccc(Cl)cc1`, the inhibition is 0.29%.

The nature of the next test: RAM signaling pathway blockade in yeast – S. cerevisiae, Pdr1DBD-CYC8 efflux-inhibited sensitized strain, primary screen (AID 1298).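 Note: 0% = DMSO untreated cells without growth and 100% = 10 µM 1-NA-PP1 full growth; higher means more yeast growth rescued from 5-FOA killing.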 The following applies: S. cerevisiae cbk1-as DSE1-URA3 strain, 5-FOA growth OD615, 2 d; at 50 µM; active compounds read high.
For the compound `CCC(C)NC(=O)CCCCCn1c(=O)[nH]c2cc(OC)c(OC)cc2c1=O` (stereo not drawn), the RAM network inhibition was 2.96%.

Turning to `Cc1ccc(C(C(=O)NC2CCCC2)N2CCCCC2)cc1` (stereo not drawn), the RAM network inhibition was 5.61%.

Take `COc1ccccc1N1CCN(C(=O)c2ccc(Br)s2)CC1`: the RAM network inhibition was 6.83%.

Regarding `Cc1cc(=O)[nH]c(Cc2ccc(OC(C)C)cc2)n1`, the RAM network inhibition is 5.82%.

Turning to `Cc1ccc(-c2nnc3ccc(SC(C)C(=O)O)nn23)cc1` (stereo not drawn), the RAM network inhibition was 3.9%.

For the compound `CSc1nnc(-c2ccco2)n1-c1ccccc1`, the RAM network inhibition was 5.77%.

Consider `COc1ccc(C2CC(c3cccc(C)c3)n3nc(N)nc3N2)cc1` (stereo not drawn), for which the RAM network inhibition was 1.68%.

Consider `O=C(COc1ccccc1F)c1ccc(O)cc1O`, for which the RAM network inhibition was -1.69%.

Take `O=C(C1CCN(S(=O)(=O)c2cccc3cccnc23)CC1)N1CCN(C2CCCC2)CC1`: the RAM network inhibition was 0.11%.

As to `COc1ccc(N2C(=O)C3CCCN3C2c2ccccc2OC)cc1` (stereo not drawn), the RAM network inhibition was 0.12%.

In the case of `O=S(=O)(Nc1ccc(-c2nc3cccnc3s2)cc1)c1cccs1`, the RAM network inhibition is 3.74%.

Take `COc1cc(OC)c(C2CC(=O)N3CN(C)CSC3=C2C#N)cc1OC` (stereo not drawn): the RAM network inhibition is 9.58%.

For `CCOCCn1c(SCc2ccc(C)cc2)nc2c1c(=O)[nH]c(=O)n2C`, the RAM network inhibition was 4.28%.

As for `CC1Oc2ccccc2C=C1C1/C(=C(/O)c2ccccc2)C(=O)C(=O)N1CCCN(C)C` (stereo not drawn), the RAM network inhibition is 0.77%.

For the compound `c1ccc2cc3[nH]c(CN4CCCCC4)nc3cc2c1`, the RAM network inhibition is 5.29%.

With `CCCCCOc1ccc(NC(=O)CCCC(=O)O)cc1`, the RAM network inhibition is 1.02%.

As for `COc1cccc(NC(=O)CSc2nnc(-c3ccc(C)cc3)o2)c1`, the RAM network inhibition was 4%.

`COCCCN1C(=O)C(O)=C(C(=O)c2ccc(C)o2)C1c1cccc(Br)c1` (stereo not drawn): the RAM network inhibition is 4.3%.

Regarding `CCOc1ccc(OCC)c(S(=O)(=O)NCCCN2CCOCC2)c1`, the RAM network inhibition is 0.2%.

As to `CC1CCc2nn(CC(=O)NCCCN3CCCC3=O)cc2C1` (stereo not drawn), the RAM network inhibition was 4.13%.

With `Clc1ccc(Cc2nnc(-c3ccccc3Br)o2)cc1`, the RAM network inhibition was 3.39%.

With `Cc1cc(C)c(C)c(OCC(=O)NCCN(C)C)c1`, the RAM network inhibition was 0.26%.

Regarding `COC(=O)CCS(=O)(=O)c1cc(Cl)ccc1Cl`, the RAM network inhibition was 1.34%.

As to `Cn1cccc1Cc1nnc(SCC(=O)N2CCCC2)n1CCc1ccccc1`, the RAM network inhibition was 1.63%.

As for `CC1NC(=O)NC1CCCCC(=O)O` (stereo not drawn), the RAM network inhibition is 2.65%.

On to `CCOC(=O)c1cc(-c2ccc(F)cc2)n(CC(=O)Nc2nccs2)c1C`, for which the RAM network inhibition was 4.55%.

With `Cn1c(SCC(=O)Nc2ccccc2F)nnc1-c1cccnc1`, the RAM network inhibition was -1.31%.

`CCn1cc(C(=O)Nc2ccc3c(c2)OCCO3)c2cc(OC)c(OC)cc2c1=O`: the RAM network inhibition is -1.36%.

`O=C1c2ccccc2C(=O)N1CCCc1nc(-c2ccc(Cl)cc2)no1`: the RAM network inhibition was 2.37%.

As to `CN1C(=O)c2cccc(NC(=O)Cc3ccccc3)c2C1=O`, the RAM network inhibition was -0.88%.

For `CCc1c(C(C)O)oc2ccc3c(C)cc(=O)oc3c12` (stereo not drawn), the RAM network inhibition is 6.56%.

Turning to `O=C(NCCc1ccccc1)c1ccncc1`, the RAM network inhibition was 0.86%.

`Cc1onc(-c2ccccc2Cl)c1C(=O)N(C)C1CCCCC1`: the RAM network inhibition is 2.15%.

On to `CCN(CC(=O)NCc1ccc(F)cc1)C(=O)C1CCN(C(=O)Nc2ccccc2)CC1`, for which the RAM network inhibition was 0.37%.

In the case of `CCCCCn1c(=N)n(CC(O)COc2ccccc2OC)c2ccccc21` (stereo not drawn), the RAM network inhibition is 0.4%.

For `N#CC1=C(N)Oc2c(sc3ccccc23)C1c1ccco1` (stereo not drawn), the RAM network inhibition was -0.62%.

In the case of `COc1ccccc1N1CCN(Cc2cc(Br)c(O)c3ncccc23)CC1`, the RAM network inhibition is -1.73%.

Turning to `CC(=O)Nc1ccc(S(=O)(=O)N2CCN(c3nc(NC4CCCC4)c4ccccc4n3)CC2)cc1`, the RAM network inhibition was 3.62%.

As for `COc1cc(NC(=O)c2c(-c3ccccc3Cl)noc2C)c2ncccc2c1`, the RAM network inhibition is 7.52%.

As to `O=C(O)CCc1ccc(-c2cccs2)n1NC(=O)c1ccc(Cl)cc1`, the RAM network inhibition is -0.58%.
